We go through 4 compounds from PubChem BioAssay (EPA / NIEHS).

For assay [1], the target named is Bile acid receptor (Homo sapiens) (UniProt Q96RI1). The assay can be described thus: ATG_IR1_CIS: Attagene CIS-FACTORIAL HepG2 Assay for human Nuclear Receptor Subfamily 1 Group H Member 4 (NR1H4), IR1 submotif (AID 2282946). The following applies: IR1 reporter transcription, actives raise or lower the signal. The gist of the method:
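Cells (human HepG2) carry transiently transfected cis-promoter reporter transcription units. Compounds are incubated 24 h, total RNA is reverse-transcribed and amplified, and labelled fragments are resolved by capillary electrophoresis. Curves use DMSO as baseline.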

Assay [2] in a line: ATG_GRE_CIS: Attagene CIS-FACTORIAL HepG2 Assay for human Glucocorticoid Response Elements (GRE) (AID 2282947). The following applies: HepG2 GRE cis-reporter, Attagene multiplex mRNA; actives raise or lower the signal. The gist of the method:
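Assay uses human hepatoma HepG2 cells transfected with cis-promoter reporter units, exposed 24 h. mRNA from reporters detected by RT-PCR plus capillary electrophoresis; DMSO serves as negative control and baseline.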

Assay [3] in a line: ATG_ISRE_CIS: Attagene CIS-FACTORIAL HepG2 Assay for human Interferon Regulatory Factor 1 (IRF1) binding to an Interferon-Stimulated Response Element (ISRE) (AID 2282948). The following applies: HepG2 ISRE cis-reporter (Attagene), mRNA transcription readout; actives raise or lower the signal. The method in brief:
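Transiently transfected HepG2 cells carrying cis-element reporter units, dosed 24 hours. Reporter mRNA quantified by RT-PCR, fluorescent primer extension, HpaI digestion and capillary electrophoresis. Bidirectional fitting relative to DMSO.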

The nature of assay [4]: ATG_M_06_CIS: Attagene CIS-FACTORIAL HepG2 Assay for M06 Transcription Factor (Internal Marker) (AID 2282950). The following applies: HepG2 Attagene CIS-FACTORIAL M06 internal marker reporter; actives raise or lower the signal. The gist of the method:
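Internal background marker within multiplexed cis-reporter HepG2 system. Cells transiently transfected, dosed 24 h; reporter mRNA measured by RT-PCR, HpaI digestion and capillary electrophoresis. Bidirectional fit relative to DMSO.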

In assay [5] the target is Hypoxia-inducible factor 1-alpha (Homo sapiens) (UniProt Q16665). Put plainly: ATG_HIF1a_CIS: Attagene CIS-FACTORIAL HepG2 Assay for human Hypoxia Inducible Factor 1 (HIF1A) (AID 2282951). As to conditions: HepG2 Attagene cis-factorial HIF1a reporter transcription; actives raise or lower the signal. The method in brief: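 HepG2, transient cis-reporter library, 24 h dosing. RNA → RT (oligo dT) → PCR → 6-FAM primer extension → HpaI → CE. Bidirectional curve fit vs DMSO.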
Chain of Hypoxia-inducible factor 1-alpha (Homo sapiens) (Q16665 whole entry, looked up): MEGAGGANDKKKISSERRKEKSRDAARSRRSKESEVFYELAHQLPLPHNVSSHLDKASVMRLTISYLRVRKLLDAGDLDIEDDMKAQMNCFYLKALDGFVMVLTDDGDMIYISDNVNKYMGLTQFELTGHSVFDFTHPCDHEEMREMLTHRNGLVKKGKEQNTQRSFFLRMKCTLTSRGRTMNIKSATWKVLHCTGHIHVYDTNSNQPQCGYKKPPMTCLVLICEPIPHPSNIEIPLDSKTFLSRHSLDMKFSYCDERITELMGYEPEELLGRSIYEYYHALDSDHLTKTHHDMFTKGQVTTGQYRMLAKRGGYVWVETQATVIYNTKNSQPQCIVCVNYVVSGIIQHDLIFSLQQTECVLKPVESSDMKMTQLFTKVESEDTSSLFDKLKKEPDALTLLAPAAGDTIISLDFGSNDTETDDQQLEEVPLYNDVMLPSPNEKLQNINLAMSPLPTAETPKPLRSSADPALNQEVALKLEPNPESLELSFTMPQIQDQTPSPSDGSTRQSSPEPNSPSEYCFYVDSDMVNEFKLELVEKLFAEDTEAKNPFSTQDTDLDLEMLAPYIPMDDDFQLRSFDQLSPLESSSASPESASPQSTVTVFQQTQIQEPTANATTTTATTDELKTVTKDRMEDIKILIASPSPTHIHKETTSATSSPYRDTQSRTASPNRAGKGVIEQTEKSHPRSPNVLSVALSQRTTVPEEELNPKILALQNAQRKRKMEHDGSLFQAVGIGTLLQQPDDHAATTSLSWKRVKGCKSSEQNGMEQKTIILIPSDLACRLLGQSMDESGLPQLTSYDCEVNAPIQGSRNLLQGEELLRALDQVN

For assay [6], the target named is Hepatocyte nuclear factor 6 (Homo sapiens) (UniProt Q9UBC0). Put plainly: ATG_HNF6_CIS: Attagene CIS-FACTORIAL HepG2 Assay for human Hepatocyte Nuclear Factor 6 (HNF6) (AID 2282952). As to conditions: HepG2 Attagene cis-factorial HNF6 reporter transcription; actives raise or lower the signal. The method in brief:
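HepG2 cells transiently transfected with cis-element-driven multiplexed reporter units measuring endogenous transcription factor activity. After 24 h exposure, reporter mRNA quantified by RT-PCR, FAM-labelled fragments and capillary electrophoresis; bidirectional fitting versus DMSO.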

The target of assay [7] is Heat shock factor protein 1 (Homo sapiens) (UniProt Q00613). The assay can be described thus: ATG_HSE_CIS: Attagene CIS-FACTORIAL HepG2 Assay for human Heat Shock Transcription Factor 1 (HSE) (AID 2282953). The following applies: HepG2 HSE cis-reporter, Attagene RNA transcription; actives raise or lower the signal. The gist of the method:
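HepG2 cells transfected with cis-promoter reporter units sensing endogenous transcription factor activity; reporter mRNA quantified 24 h post-dose by RT-PCR and capillary electrophoresis of 6-FAM-labelled products. Bidirectional fitting against DMSO.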

Assay [8] can be described thus: ATG_MRE_CIS: Attagene CIS-FACTORIAL HepG2 Assay for human Metal Responsive Element (MRE) (AID 2282954). The following applies: HepG2 MRE cis-reporter transcription, Attagene multiplex; actives raise or lower the signal. The gist of the method:
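After a 24 h chemical exposure, transiently transfected HepG2 cells yield RNA whose reporter sequences are amplified, FAM-labelled and sized by capillary electrophoresis. Curves are fitted bidirectionally relative to DMSO.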

Assay [9] in a line: ATG_PBREM_CIS: Attagene CIS-FACTORIAL HepG2 Assay for human Phenobarbital-responsive Enhancer Module (PBREM) (AID 2282955). The following applies: HepG2 PBREM cis-reporter, Attagene multiplexed transcription; actives raise or lower the signal. The gist of the method:
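HepG2, transient MRTU transfection, 24 h dosing; RNA → oligo(dT) RT → PCR → 6-FAM extension → HpaI → CE. Bidirectional fit vs DMSO.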

Assay [10] concerns the target Paired box protein Pax-6 (Homo sapiens) (UniProt P26367). The assay can be described thus: ATG_Pax6_CIS: Attagene CIS-FACTORIAL HepG2 Assay for human Paired Box 6 (PAX6) (AID 2282956). As to conditions: HepG2 CIS-FACTORIAL PAX6 reporter transcription, RNA readout; actives raise or lower the signal. The gist of the method: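 HepG2 cells transiently transfected with cis-promoter-driven multiplexed reporter units sensing endogenous transcription factor activity; 24 h chemical exposure. Reporter mRNA quantified by RT-PCR, 6-FAM labelling, HpaI digestion and capillary electrophoresis; bidirectional fit versus DMSO baseline.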

Assay [11] is described as follows: ATG_PXRE_CIS: Attagene CIS-FACTORIAL HepG2 Assay for human Pregnane X Receptor Element (PXRE) (AID 2282957). As to conditions: HepG2 Attagene CIS-FACTORIAL PXRE reporter, mRNA; actives raise or lower the signal. The gist of the method:
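HepG2 cells transiently transfected with cis-element-driven multiplexed reporter units; after 24 h chemical exposure, reporter mRNA measured by RT-PCR, 6-FAM labelling, HpaI digestion and capillary electrophoresis. Bidirectional fitting relative to DMSO.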

The nature of assay [12]: ATG_PPRE_CIS: Attagene CIS-FACTORIAL HepG2 Assay for human Peroxisome Proliferator-activated Response Element (PPRE) (AID 2282958). As to conditions: HepG2 PPRE cis-element reporter, Attagene transcription factor profiling; actives raise or lower the signal. The method in brief:
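Transcript-level reporter induction in transfected HepG2 cells after 24 h chemical exposure, quantified by fluorescence from RT-PCR products separated by capillary electrophoresis.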

Assay [13] in a line: ATG_Sox_CIS: Attagene CIS-FACTORIAL HepG2 Assay for human SRY-box transcription factor (SOX) (AID 2282960). The following applies: HepG2 Attagene cis-factorial SOX reporter, mRNA; actives raise or lower the signal. The gist of the method:
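Cells were transfected with reporter constructs under cis-regulatory promoters, then exposed to chemicals for 24 h. Reporter transcripts were quantified by fluorescence after RT-PCR and capillary electrophoresis; activity was fitted in both directions against DMSO.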

For assay [14], the target named is Transcription factor Sp1 (Homo sapiens) (UniProt P08047). The assay can be described thus: ATG_Sp1_CIS: Attagene CIS-FACTORIAL HepG2 Assay for human Specificity Protein 1 (Sp1) (AID 2282961). As to conditions: HepG2 Sp1 cis-reporter transcription, actives raise or lower the signal. The method in brief:
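Measures mRNA induction of an Sp1-linked reporter in HepG2 cells 24 h post-dosing. Multiplexed reporters read by RT-PCR and capillary electrophoresis; DMSO serves as negative control and baseline.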

A short description of assay [15]: ATG_SREBP_CIS: Attagene CIS-FACTORIAL HepG2 Assay for human Sterol Regulatory Element Binding (SREBP) (AID 2282962). As to conditions: HepG2 Attagene cis-factorial SREBP reporter, mRNA; actives raise or lower the signal. The gist of the method:
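HepG2 cells transiently transfected with multiplexed cis-promoter reporter units sensing endogenous transcription factors; reporter mRNA measured 24 h after dosing by RT-PCR, 6-FAM labeling, HpaI digestion and capillary electrophoresis. Bidirectional fit versus DMSO.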

Assay [16] addresses Signal transducer and activator of transcription 3 (Homo sapiens) (UniProt P40763). Put plainly: ATG_STAT3_CIS: Attagene CIS-FACTORIAL HepG2 Assay for human Signal Transducer and Activator of Transcription 3 (STAT3) (AID 2282963). The following applies: HepG2, Attagene cis-factorial STAT3 reporter transcription; actives raise or lower the signal. The method in brief: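 After a 24 h compound incubation, total RNA from MRTU-transfected HepG2 cells was converted to cDNA and reporter sequences PCR-amplified, labelled and profiled by capillary electrophoresis. Gain and loss of signal were referenced to DMSO.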

Assay [17] can be described thus: ATG_TA_CIS: Attagene CIS-FACTORIAL HepG2 Assay for human TA Basal Promoter (AID 2282964). As to conditions: HepG2 Attagene CIS-factorial TA basal promoter reporter; actives raise or lower the signal. The method in brief:
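HepG2 cells transiently transfected with multiple reporter units under cis promoter elements, reporting endogenous transcription factor activity; this endpoint tracks the TA basal promoter as background control. Reporter mRNA after 24 h dosing measured by RT-PCR/capillary electrophoresis; bidirectional fits versus DMSO.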

Assay [18] in a line: ATG_M_32_CIS: Attagene CIS-FACTORIAL HepG2 Assay for M32 Transcription Factor (Internal Marker) (AID 2282949).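 Further: background control marker of the multiplexed CIS panel rather than a real target.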 As to conditions: HepG2 Attagene cis-factorial M32 reporter, mRNA; actives raise or lower the signal. The gist of the method: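 Internal background marker read-out: RT-PCR/capillary electrophoresis fluorescence of reporter transcripts from transiently transfected HepG2 cells after 24 h chemical exposure. Activity fitted bidirectionally relative to DMSO negative control.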

Assay [19] can be described thus: ATG_GLI_CIS: Attagene CIS-FACTORIAL HepG2 Assay for human Zinc Finger Protein GLI1 (AID 2282945). The following applies: HepG2, Attagene cis-factorial reporter mRNA, GLI element; actives raise or lower the signal. The gist of the method: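 Bidirectional curve fits relative to DMSO, using reporter mRNA levels from RT-PCR plus capillary electrophoresis. Cells were HepG2 transiently carrying cis-regulated reporter constructs, harvested 24 h after dosing.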

Assay [20] is described as follows: ATG_RORE_CIS: Attagene CIS-FACTORIAL HepG2 Assay for human RAR-related Orphan Receptor Element (RORE) (AID 2282959). As to conditions: HepG2 Attagene cis-factorial RORE reporter, mRNA; actives raise or lower the signal. The gist of the method:
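Multiplexed reporter assay measuring mRNA induction from a cis promoter element in transiently transfected HepG2 cells after 24 h treatment. Detection via RT-PCR and capillary electrophoresis fluorescence; DMSO serves as baseline.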

Molecules are shown by their SMILES. The source made the active and inactive calls. How the source made its calls: active means hit-call score of the fitted dose curve at least 0.9, where 1 is the maximum; inactive means score below 0.9.

The term AC50 denotes the midpoint of the concentration-response curve, whichever way the signal moves.

Chain of Hepatocyte nuclear factor 6 (Homo sapiens) (Q9UBC0 whole entry, looked up, the tested form may be a part): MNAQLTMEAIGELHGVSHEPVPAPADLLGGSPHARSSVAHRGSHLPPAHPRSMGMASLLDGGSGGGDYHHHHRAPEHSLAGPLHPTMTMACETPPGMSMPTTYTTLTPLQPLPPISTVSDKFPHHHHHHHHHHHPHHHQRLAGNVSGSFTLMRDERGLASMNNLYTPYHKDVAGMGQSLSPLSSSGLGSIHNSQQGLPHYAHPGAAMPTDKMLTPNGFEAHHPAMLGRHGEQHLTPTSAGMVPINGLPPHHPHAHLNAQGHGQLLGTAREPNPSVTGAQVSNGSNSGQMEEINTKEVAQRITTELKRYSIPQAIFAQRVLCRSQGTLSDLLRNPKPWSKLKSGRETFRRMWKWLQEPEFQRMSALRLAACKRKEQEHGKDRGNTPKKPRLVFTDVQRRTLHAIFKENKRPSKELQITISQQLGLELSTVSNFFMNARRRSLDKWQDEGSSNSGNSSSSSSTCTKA
Chain of Paired box protein Pax-6 (Homo sapiens) (P26367 whole entry, looked up): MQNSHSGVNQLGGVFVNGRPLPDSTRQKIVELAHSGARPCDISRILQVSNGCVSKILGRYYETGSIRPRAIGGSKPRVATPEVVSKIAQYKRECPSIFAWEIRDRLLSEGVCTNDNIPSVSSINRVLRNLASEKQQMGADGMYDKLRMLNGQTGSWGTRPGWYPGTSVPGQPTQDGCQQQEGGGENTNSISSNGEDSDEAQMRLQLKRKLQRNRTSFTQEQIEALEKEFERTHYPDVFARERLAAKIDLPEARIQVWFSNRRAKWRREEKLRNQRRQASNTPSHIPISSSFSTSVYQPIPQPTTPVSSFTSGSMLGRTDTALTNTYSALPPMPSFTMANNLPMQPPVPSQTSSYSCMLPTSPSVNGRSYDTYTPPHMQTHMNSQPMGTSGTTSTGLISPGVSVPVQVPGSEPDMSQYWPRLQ
Chain of Transcription factor Sp1 (Homo sapiens) (P08047 whole entry, looked up): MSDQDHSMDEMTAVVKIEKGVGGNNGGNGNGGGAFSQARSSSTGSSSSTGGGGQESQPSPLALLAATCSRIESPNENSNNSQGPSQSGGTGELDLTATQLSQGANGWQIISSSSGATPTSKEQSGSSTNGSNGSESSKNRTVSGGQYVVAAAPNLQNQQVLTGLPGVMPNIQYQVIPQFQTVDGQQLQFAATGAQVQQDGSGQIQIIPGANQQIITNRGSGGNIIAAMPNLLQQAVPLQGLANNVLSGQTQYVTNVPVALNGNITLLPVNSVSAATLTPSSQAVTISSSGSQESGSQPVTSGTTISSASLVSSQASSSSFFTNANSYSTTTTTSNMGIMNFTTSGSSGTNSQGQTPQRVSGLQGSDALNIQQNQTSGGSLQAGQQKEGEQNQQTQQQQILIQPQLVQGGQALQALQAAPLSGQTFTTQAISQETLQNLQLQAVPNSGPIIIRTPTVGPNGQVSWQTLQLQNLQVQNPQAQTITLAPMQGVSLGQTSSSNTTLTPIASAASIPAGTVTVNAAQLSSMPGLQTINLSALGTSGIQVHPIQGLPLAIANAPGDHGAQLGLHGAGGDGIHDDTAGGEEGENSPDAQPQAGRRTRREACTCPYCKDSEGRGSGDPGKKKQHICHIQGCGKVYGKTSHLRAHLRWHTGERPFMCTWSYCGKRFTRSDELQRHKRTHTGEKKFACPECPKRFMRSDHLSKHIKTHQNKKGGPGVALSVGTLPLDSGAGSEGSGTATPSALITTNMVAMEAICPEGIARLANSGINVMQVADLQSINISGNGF
Chain of Signal transducer and activator of transcription 3 (Homo sapiens) (P40763 whole entry, looked up): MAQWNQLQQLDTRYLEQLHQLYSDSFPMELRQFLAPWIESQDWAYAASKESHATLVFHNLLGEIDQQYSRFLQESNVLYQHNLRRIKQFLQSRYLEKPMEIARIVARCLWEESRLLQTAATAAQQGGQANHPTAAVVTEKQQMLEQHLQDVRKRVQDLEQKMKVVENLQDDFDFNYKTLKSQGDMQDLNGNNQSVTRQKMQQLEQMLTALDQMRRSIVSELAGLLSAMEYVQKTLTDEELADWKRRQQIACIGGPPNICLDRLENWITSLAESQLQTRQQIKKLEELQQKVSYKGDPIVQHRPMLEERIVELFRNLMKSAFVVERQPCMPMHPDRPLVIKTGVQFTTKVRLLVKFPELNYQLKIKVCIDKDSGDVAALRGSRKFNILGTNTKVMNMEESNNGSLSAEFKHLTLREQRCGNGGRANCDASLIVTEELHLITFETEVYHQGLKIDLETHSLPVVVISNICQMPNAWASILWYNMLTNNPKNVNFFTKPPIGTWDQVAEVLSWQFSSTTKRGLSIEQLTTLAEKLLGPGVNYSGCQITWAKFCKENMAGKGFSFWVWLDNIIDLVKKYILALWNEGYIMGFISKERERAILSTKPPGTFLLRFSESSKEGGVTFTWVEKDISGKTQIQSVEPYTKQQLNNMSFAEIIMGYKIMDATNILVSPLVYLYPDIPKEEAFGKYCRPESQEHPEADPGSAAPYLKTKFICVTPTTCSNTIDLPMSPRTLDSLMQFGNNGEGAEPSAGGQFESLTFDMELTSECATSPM
Chain of Heat shock factor protein 1 (Homo sapiens) (Q00613 whole entry, looked up): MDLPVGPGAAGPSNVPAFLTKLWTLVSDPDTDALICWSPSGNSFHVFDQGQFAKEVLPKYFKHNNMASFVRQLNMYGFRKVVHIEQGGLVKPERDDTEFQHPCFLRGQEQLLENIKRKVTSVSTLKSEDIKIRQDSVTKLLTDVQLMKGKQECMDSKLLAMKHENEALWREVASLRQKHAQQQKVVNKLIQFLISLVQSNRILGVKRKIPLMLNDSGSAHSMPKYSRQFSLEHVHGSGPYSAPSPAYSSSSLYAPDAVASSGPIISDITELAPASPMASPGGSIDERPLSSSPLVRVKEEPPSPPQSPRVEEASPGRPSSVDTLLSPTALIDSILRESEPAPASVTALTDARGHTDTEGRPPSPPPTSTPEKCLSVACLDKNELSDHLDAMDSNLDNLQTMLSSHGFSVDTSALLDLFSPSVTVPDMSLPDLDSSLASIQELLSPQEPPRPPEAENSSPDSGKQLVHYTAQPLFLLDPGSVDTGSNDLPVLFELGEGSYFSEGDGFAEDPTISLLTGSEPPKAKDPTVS
Chain of Bile acid receptor (Homo sapiens) (Q96RI1 whole entry, looked up, the tested form may be a part): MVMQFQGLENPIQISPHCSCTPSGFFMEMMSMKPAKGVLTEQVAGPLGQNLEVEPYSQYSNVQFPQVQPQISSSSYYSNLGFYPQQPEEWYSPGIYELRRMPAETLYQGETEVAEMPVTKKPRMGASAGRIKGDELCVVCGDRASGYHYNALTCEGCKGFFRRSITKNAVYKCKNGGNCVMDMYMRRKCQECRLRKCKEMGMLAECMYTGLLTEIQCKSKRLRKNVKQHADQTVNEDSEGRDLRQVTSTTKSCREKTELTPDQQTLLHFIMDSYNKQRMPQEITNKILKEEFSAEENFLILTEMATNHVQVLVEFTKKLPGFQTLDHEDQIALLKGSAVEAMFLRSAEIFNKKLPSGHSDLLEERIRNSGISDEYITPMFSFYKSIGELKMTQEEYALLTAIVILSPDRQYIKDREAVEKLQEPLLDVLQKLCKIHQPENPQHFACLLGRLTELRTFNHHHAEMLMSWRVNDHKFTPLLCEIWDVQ

As to `Cc1nc(-c2ccc3c(c2)CCN(CCC2CCC(NC(=O)/C=C/c4ccc(F)cc4)CC2)CC3)no1` (configuration not stated), the outcome in [1], in assay [2], in assay [3], in assay [4], in [5] and in [6] was inactive. For the same compound, the compound was called inactive in [7], in [8], in assay [9], in assay [10], in [11] and in assay [12]. Further, the compound was called inactive in [13], in assay [14], in assay [15], in assay [16] and in assay [17].
As to `CCOC(=O)C(C)(C)Oc1ccc(Cl)cc1`, the compound was called inactive in assay [1], in assay [2], in assay [3], in assay [18], in assay [4] and in assay [6]. The call in [7], in [8], in assay [10], in assay [11], in assay [12] and in assay [13] was inactive. The result in [14], in [15], in assay [16] and in assay [17] was inactive.
Consider `COc1ccc(S(=O)(=O)N2C(=O)[C@@](c3ccccc3OC)(N3C[C@H](O)C[C@H]3C(=O)N(C)C)c3cc(Cl)ccc32)c(OC)c1`, for which the AC50 in assay [19] is 125 µM (active); in assay [2] it was 147 µM (active); in assay [3] it was 49.9 µM (active); in assay [5], 25.2 µM (active); in [7], 149 µM (active); in assay [8] it was 45.5 µM (active). For the same compound, the AC50 is 17.1 µM (active) in assay [9]; 64.1 µM (active) in [10]; 0.0584 µM (active) in assay [11]; 76.8 µM (active) in assay [12]; 28.5 µM (active) in assay [20]; 122 µM (active) in assay [13]. Also, the AC50 in [17] is 46.6 µM (active). The outcome in [4], in assay [6], in [14], in [15] and in [16] was inactive.
For the compound `CC1=C(/C=C/C(C)=C/C=C/C(C)=C/CO)C(C)(C)CCC1`, the outcome in assay [19], in assay [3], in assay [18], in assay [4], in assay [5] and in assay [9] was inactive. Also, the outcome in [14], in assay [15], in assay [16] and in [17] was inactive. Moreover, the AC50 in assay [6] was 158 µM (active); in assay [7], 197 µM (active); in assay [8], 106 µM (active); in [10], 49.1 µM (active); in [11], 0.464 µM (active); in assay [12], 47.6 µM (active).
